Source: PubChem BioAssay (Tox21)
“And” between values parts separate entries of the source, which are not always exact repeats. Equal entries are not always repeated. Results filed as inconclusive are left out. Where a call stands in place of a potency, no number is given. Some structures have more than one record in an assay (separate samples or runs), and their calls can disagree. The source made the active and inactive calls. Unless noted, calls come from the whole dose curve; as a rule, active = well fitted curve in the direction sought with a large enough effect in the repeat runs; inconclusive = weak or mixed curves; inactive = no such curve, though single readings can be large; an effect the other way counts as inactive or inconclusive.

Columns and labels:
[1] = target: Luciferin 4-monooxygenase (Photinus pyralis) (UniProt P08659); assay: qHTS assay to identify small molecule inhibitors of firefly luciferase (AID 1224835); note: nearly all actives have a fitted effect of over 25% in size
Outline: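 Biochemical qHTS: compounds run as interplate titrations against purified firefly enzyme, with D-luciferin and ATP each at its KM concentration. Light output recorded by CCD imaging.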

[2] = qHTS assay to identify small molecule antagonists of the constitutive androstane receptor (CAR) signaling pathway - cell viability counter screen (AID 1224837); note: nearly all actives have a fitted effect of over 45% in size
Outline: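 Multiplexed cytotoxicity read-out for the CAR antagonist screen: double-stable HepG2-CYP2B6-hCAR cells co-treated with 50 nM CITCO (final) and compound over 15 concentrations, incubated 23 hr, then assessed by CellTiter-Fluor fluorescence.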

[3] = qHTS assay to identify small molecule antagonists of the estrogen related receptor signaling pathway with the pleiotropic PPARgamma coactivator (PGC) from Tox21 10K library (AID 1224841; call rule not given here; note: actives are mostly falling curves and most rising ones were filed inactive; nearly all actives have a fitted effect of over 50% in size; note: potency is the fitted concentration of half-maximal effect)
Outline: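 Antagonism in this quantitative HTS is taken from loss of luciferase signal in PGC/ERR cells. Cells (2,000/well) are treated with compounds in DMSO after a 6 h settling period and read by One-Glo luminescence after 18 h.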

[4] = qHTS assay to identify small molecule agonists of the estrogen related receptor signaling pathway with the pleiotropic PPARgamma coactivator (PGC) from Tox21 10K library (AID 1224842); note: nearly all actives have a fitted effect of over 15% in size
Outline: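 PGC/ERR reporter cell line, 2,000 cells per well, incubated 6 h at 37 C before 23 nL compound in DMSO was added. After 18 h at 37 C, One-Glo luminescence read following 30 min at room temperature.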

[5] = target: Thyrotropin receptor (Homo sapiens) (UniProt P16473); assay: qHTS assay to identify small molecule agonists of the thyroid stimulating hormone receptor (TSHR) signaling pathway (AID 1224843; calls by dose curve; note: nearly all actives have a fitted effect of over 45% in size)
Outline: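 Steps: seed 800 TSHR-HEK293 cells per well; add test compound and hold 30 min at ambient temperature; dispense cAMP-d2 then anti-cAMP cryptate; incubate 1 h at ambient; measure fluorescence intensity.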

[6] = qHTS assay to identify small molecule agonists of the hypoxia (HIF-1) signaling pathway - cell viability counter screen (AID 1224844; calls by dose curve; note: nearly all actives have a fitted effect of over 50% in size)
Outline: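 Tox21 10K compounds were added to HRE-bla ME-180 cells (0.5% dialyzed FBS) and incubated 17 hrs at 37C; ATP-based CellTiter-Glo luminescence then reported cell viability in the same wells.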

[7] = qHTS assay to identify small molecule agonists of H2AX - cell viability counter screen (AID 1224847; calls by dose curve; note: nearly all actives have a fitted effect of over 30% in size; note: potency is the fitted concentration of half-maximal effect; for activity change, negative = cytotoxicity: top concentration of the series differs between compounds)
Outline: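 Cells plated first: CHO-K1, 1000 per well in 10% FBS medium, incubated overnight at 37C. Then 15-point compound titration added (final DMSO 0.76%) for 3 hr. Finally CellTiter-Glo added and luminescence read.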

[8] = qHTS assay to identify small molecule antagonists of the estrogen related receptor (ERR) signaling pathway from Tox21 library (AID 1224848); note: nearly all actives have a fitted effect of over 50% in size; note: potency is the fitted concentration of half-maximal effect
Outline: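 Luminescent reporter read-out (ONE-Glo) from NTP's ERR cell line after 18 h treatment at 37 C with DMSO-dissolved Tox21 compounds; cells pre-plated 6 h beforehand at 2,000 per well.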

[9] = qHTS assay to identify small molecule agonists of the estrogen related receptor (ERR) signaling pathway from Tox21 library (AID 1224849; calls by dose curve; note: nearly all actives have a fitted effect of over 15% in size); conditions: ERR reporter cell line, ONE-Glo luciferase, 18 h
Outline: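 Agonist signal is luciferase luminescence from an ERR reporter cell line treated 18 h at 37 C with DMSO-dissolved compounds, read 30 min after ONE-Glo addition at room temperature.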

[10] = A CellTox Green Cytotoxicity Assay to monitor cytotoxicity in HEK293 cells - 0 hour (AID 1224869); note: nearly all actives have a fitted effect of over 50% in size
Outline: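 Cytotoxicity was tracked continuously in HEK293 cells by a DNA-binding dye excluded from viable cells. Compounds were transferred in DMSO 5 h after seeding; fluorescence was recorded at intervals up to 40 h.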

[11] = qHTS RealTime-Glo MT Cell Viability Assay in HepG2 cells - 40 hour (AID 1224870); note: nearly all actives have a fitted effect of over 50% in size; note: potency is the fitted concentration of half-maximal effect
Outline: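 HepG2 cells (600/well) mixed with RealTime-Glo MT reagent, settled 5 h at 37 C/5% CO2 before compound addition. Nonlytic NanoLuc luminescence from viable-cell prosubstrate reduction read repeatedly during 40 h treatment at 37 C.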

[12] = qHTS assay to identify small molecule agonists of the constitutive androstane receptor (CAR) signaling pathway - cell viability counter screen (AID 1224836); note: nearly all actives have a fitted effect of over 45% in size
Outline: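 HepG2-CYP2B6-hCAR, 2500 cells/well, 4 h pre-incubation; cpd 15 conc + PK11195 0.75 uM final; 23 h, 37 C/5% CO2; CellTiter-Fluor, fluorescence.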

[13] = target: Nuclear receptor subfamily 1 group I member 3 (Homo sapiens) (UniProt Q14994); assay: qHTS assay to identify small molecule antagonists of the constitutive androstane receptor (CAR) signaling pathway (AID 1224838); note: nearly all actives have a fitted effect of over 40% in size
Outline: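 Compounds were titrated across 15 concentrations onto HepG2 cells double-stably expressing hCAR and a CYP2B6-2.2kb reporter, together with 50 nM CITCO (final). After 24 h at 37 C, luciferase activity was measured by luminescence.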

[14] = target: Nuclear receptor subfamily 1 group I member 3 (Homo sapiens) (UniProt Q14994); assay: qHTS assay to identify small molecule agonists of the constitutive androstane receptor (CAR) signaling pathway (AID 1224839);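 note: HepG2 cells stably carrying human CAR and a CYP2B6 luciferase reporter; nearly all actives have a fitted effect of over 15% in size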
Outline: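 HepG2-CYP2B6-hCAR cells, 2500/well, 4 h pre-incubation; compounds 15 conc.; PK11195 0.75 uM final; 24 h, 37 C/5% CO2; ONE-Glo luciferase read.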

[15] = qHTS assay to identify small molecule antagonists of the estrogen related receptor signaling pathway with the pleiotropic PPARgamma coactivator (PGC) from Tox21 10K library - cell viability counter screen (AID 1224840; active = well fitted cell-killing curve with a large enough effect in the repeat runs, not every such curve was filed as active; note: nearly all actives have a fitted effect of over 40% in size; note: potency is the fitted concentration of half-maximal effect)
Outline: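 Step one, plate 2,000 PGC/ERR cells per well; step two, incubate 6 h at 37 C/5% CO2; step three, pin-transfer compounds; step four, incubate 17.5 h; step five, add CellTiter-Fluor and read fluorescence after 30 min.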

[16] = qHTS assay to identify small molecule agonists of the hypoxia (HIF-1) signaling pathway (AID 1224846; active = well fitted activation curve with a large enough effect in the signal ratio in the repeat runs, not every such curve was filed as active; the % refers to the signal ratio)
Outline: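 Steps: seed ME-180 HRE-bla cells (2,000/well, 0.5% dialyzed FBS); incubate 5 hrs at 37C; pin-transfer compounds or DMSO; incubate 17 hrs; add LiveBLAzer B/G substrate CCF4-AM; measure reporter activation by FRET.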

[17] = qHTS RealTime-Glo MT Cell Viability Assay in HepG2 cells - 24 hour (AID 1224867); note: nearly all actives have a fitted effect of over 50% in size; note: potency is the fitted concentration of half-maximal effect
Outline: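 Real-time, nonlytic viability: 600 HepG2 cells/well mixed with NanoLuc enzyme plus prosubstrate; 5 h settle, compound (DMSO) added by pintool; luminescence monitored over 40 h at 37 C.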

[18] = qHTS RealTime-Glo MT Cell Viability Assay in HEK293 cells - 32 hour (AID 1224868); note: nearly all actives have a fitted effect of over 50% in size; note: potency is the fitted concentration of half-maximal effect; for activity change, negative = cytotoxic: top concentration of the series differs between compounds
Outline: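 Cells + reagent dispensed (600 cells/well, HEK293) → 5 h at 37 C/5% CO2 → 23 nL compound in DMSO pinned → 40 h at 37 C → luminescence read at 0, 8, 16, 24, 32, 40 h.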

[19] = qHTS assay to identify small molecule agonists of H2AX (AID 1224845; active = well fitted activation curve with a large enough effect in the signal ratio in the repeat runs, not every such curve was filed as active; the % refers to the signal ratio; note: potency is the fitted concentration of half-maximal effect)
Outline: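 Wild-type CHO-K1 cells, plated overnight, exposed 3hr at 37C to 15 concentrations (0.76% DMSO final). Lysed, then HTRF anti-pH2AX (S139) cryptate and anti-H2AX-d2 antibodies, 24 hr room temperature; 665/620 nm emission read.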

Sequence of Nuclear receptor subfamily 1 group I member 3 (Homo sapiens) (Q14994 whole entry, looked up): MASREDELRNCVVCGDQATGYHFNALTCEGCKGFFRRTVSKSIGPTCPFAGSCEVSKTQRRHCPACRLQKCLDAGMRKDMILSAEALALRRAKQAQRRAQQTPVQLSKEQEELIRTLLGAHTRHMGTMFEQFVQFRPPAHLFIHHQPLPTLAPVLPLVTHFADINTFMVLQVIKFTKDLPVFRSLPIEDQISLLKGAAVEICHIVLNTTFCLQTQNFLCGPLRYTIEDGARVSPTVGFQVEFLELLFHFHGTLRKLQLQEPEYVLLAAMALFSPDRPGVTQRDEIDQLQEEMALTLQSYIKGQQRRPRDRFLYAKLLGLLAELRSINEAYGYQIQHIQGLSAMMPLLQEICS
Sequence of Luciferin 4-monooxygenase (Photinus pyralis) (P08659 whole entry, looked up): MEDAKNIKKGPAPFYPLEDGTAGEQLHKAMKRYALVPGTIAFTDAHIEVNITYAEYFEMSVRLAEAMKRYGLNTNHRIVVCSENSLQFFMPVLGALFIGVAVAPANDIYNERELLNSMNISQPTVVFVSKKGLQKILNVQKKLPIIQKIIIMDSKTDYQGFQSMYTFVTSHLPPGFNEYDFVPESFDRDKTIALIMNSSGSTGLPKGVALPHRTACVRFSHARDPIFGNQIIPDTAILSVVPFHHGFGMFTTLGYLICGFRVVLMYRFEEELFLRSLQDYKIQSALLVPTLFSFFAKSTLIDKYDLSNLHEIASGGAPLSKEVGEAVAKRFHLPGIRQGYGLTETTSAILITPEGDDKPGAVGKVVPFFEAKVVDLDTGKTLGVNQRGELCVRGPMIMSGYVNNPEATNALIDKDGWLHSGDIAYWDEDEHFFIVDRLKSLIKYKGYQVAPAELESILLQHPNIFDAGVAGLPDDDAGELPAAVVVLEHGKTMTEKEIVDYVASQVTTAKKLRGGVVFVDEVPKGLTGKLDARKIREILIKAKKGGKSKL
Sequence of Thyrotropin receptor (Homo sapiens) (P16473 whole entry, looked up): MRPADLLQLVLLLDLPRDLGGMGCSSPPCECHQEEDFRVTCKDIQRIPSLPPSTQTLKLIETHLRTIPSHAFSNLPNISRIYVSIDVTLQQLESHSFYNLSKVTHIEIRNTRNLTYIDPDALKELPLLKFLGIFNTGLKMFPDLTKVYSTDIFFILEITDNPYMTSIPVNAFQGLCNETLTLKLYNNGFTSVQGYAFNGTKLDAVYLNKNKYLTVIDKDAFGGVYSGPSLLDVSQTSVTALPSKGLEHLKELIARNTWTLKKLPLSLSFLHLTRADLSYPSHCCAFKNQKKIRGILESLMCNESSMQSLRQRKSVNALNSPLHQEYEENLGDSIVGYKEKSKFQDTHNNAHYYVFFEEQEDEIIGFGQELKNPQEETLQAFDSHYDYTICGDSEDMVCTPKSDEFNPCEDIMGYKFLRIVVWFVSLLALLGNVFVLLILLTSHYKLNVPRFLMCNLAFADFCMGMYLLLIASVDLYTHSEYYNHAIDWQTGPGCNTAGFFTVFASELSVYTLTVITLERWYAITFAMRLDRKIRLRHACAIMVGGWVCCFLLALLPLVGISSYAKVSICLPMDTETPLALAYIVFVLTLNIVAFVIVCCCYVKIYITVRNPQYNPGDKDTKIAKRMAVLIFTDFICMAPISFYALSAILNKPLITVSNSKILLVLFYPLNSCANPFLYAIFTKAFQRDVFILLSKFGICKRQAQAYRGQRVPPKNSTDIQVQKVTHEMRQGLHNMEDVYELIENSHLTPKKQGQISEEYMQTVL

CC(=O)[C@H]1CC[C@H]2[C@@H]3CCC4=CC(=O)CC[C@]4(C)[C@H]3CC[C@]12C
Potency [1]: inactive
Potency [2]: inactive
Potency [3]: 27.1 µM (active) and 13.7 µM (active)
Potency [4]: inactive
Potency [5]: inactive
Potency [6]: inactive
Potency [7]: 100 µM (active) and 101 µM (active)
Potency [8]: 13.6 µM (active) and 15.4 µM (active)
activity change, positive = activation ([9]; at 92.4 µM (top of the series)): -73.5% (inactive) and -66.4% (inactive)
Potency [10]: inactive
Potency [11]: inactive

O=C(/C=C/c1ccc(O)c(O)c1)O[C@@H](C(=O)O)[C@@H](OC(=O)/C=C/c1ccc(O)c(O)c1)C(=O)O
Potency [12]: inactive
Potency [13]: inactive
Potency [14]: inactive
Potency [15]: inactive
Potency [6]: inactive
Potency [16]: inactive
Potency [7]: inactive
Potency [17]: inactive
Potency [18]: inactive
Potency [10]: inactive
Potency [11]: inactive

CCCCCCOC(=O)C(C)CC (stereo not drawn)
Potency [12]: inactive
Potency [2]: inactive
Potency [13]: inactive
Potency [14]: inactive
Potency [15]: inactive
Potency [4]: inactive
Potency [5]: inactive
Potency [6]: inactive
Potency [19]: inactive
Potency [16]: inactive
Potency [7]: inactive
Potency [8]: inactive
activity change, positive = activation ([9]; at 92.4 µM (top of the series)): 0.0288% (inactive)
Potency [17]: inactive
Potency [18]: inactive
Potency [10]: inactive
Potency [11]: inactive

CCCCCCCCCCCCCCCC[N+](C)(C)CC
Potency [1]: inactive
Potency [15]: 30.7 µM (active) and inactive
Potency [4]: inactive
Potency [5]: inactive
Potency [6]: inactive
Potency [19]: inactive
Potency [7]: 101 µM (active) and 49.2 µM (active)
Potency [8]: 17.3 µM (active) and 10.6 µM (active)
activity change, positive = activation ([9]; at 42.5 µM (top of the series)): -55.4% (inactive)
activity change, positive = activation ([9]; at 92.4 µM (top of the series)): -72.7% (inactive)
Potency [17]: 24.6 µM (active) and 23.9 µM (active)
Potency [18]: 4.91 µM (active) and 4.77 µM (active)
Potency [10]: inactive
Potency [11]: 19.6 µM (active) and 19 µM (active)

OC1CCCc2ccccc21 (stereo not drawn)
Potency [12]: inactive
Potency [2]: inactive
Potency [13]: inactive
Potency [14]: inactive
Potency [15]: inactive
Potency [5]: inactive
Potency [19]: inactive
Potency [16]: inactive
Potency [7]: inactive
Potency [17]: inactive
Potency [18]: inactive
Potency [10]: inactive

S=C([S-])NCCNC(=S)[S-].S=C([S-])NCCNC(=S)[S-].[Mn+2].[Zn+2]
Potency [2]: inactive
Potency [15]: inactive
Potency [5]: inactive
Potency [6]: inactive
Potency [19]: inactive
Potency [16]: inactive
Potency [7]: inactive
Potency [17]: inactive
Potency [10]: inactive

Oc1cc(Cl)cc(Cl)c1Cl
Potency [12]: inactive
Potency [2]: inactive
Potency [13]: inactive
Potency [14]: inactive
Potency [5]: inactive
Potency [6]: inactive
Potency [19]: inactive
Potency [16]: inactive
Potency [7]: 51.7 µM (active)
Potency [17]: inactive
Potency [10]: inactive
Potency [11]: inactive

CC/C=C\CCCCCO
Potency [12]: inactive
Potency [2]: inactive
Potency [13]: inactive
Potency [14]: inactive
Potency [15]: inactive
Potency [3]: inactive
Potency [5]: inactive
Potency [6]: inactive
Potency [16]: inactive
Potency [7]: inactive
Potency [8]: inactive
activity change, positive = activation ([9]; at 92.4 µM (top of the series)): 4.13% (inactive)
Potency [17]: inactive
Potency [18]: inactive
Potency [10]: inactive
Potency [11]: inactive

Cc1ccc(-c2ccccc2)cc1
Potency [12]: inactive
Potency [2]: inactive
Potency [13]: inactive
Potency [14]: inactive
Potency [15]: inactive
Potency [4]: inactive
Potency [5]: inactive
Potency [6]: inactive
Potency [19]: inactive
Potency [16]: inactive
Potency [7]: inactive
Potency [8]: inactive
activity change, positive = activation ([9]; at 92.4 µM (top of the series)): -3.62% (inactive)
Potency [17]: inactive
Potency [10]: inactive
Potency [11]: inactive

O=[N+]([O-])c1ccc(F)c(Cl)c1
Potency [12]: inactive
Potency [13]: inactive
Potency [14]: inactive
Potency [15]: inactive
Potency [5]: inactive
Potency [6]: inactive
Potency [19]: inactive
Potency [16]: inactive
Potency [7]: inactive
Potency [17]: inactive
Potency [18]: inactive
Potency [10]: inactive
Potency [11]: inactive

O=C(O)O
viability change, negative = cytotoxic [12]: 1.44% [at 8.39 µM] (inactive)
activity change, negative = cytotoxicity [2]: -19.8% [at 8.39 µM] (inactive)
viability change, negative = cytotoxic [15]: -0.122% [at 8.39 µM] (inactive)
activity, negative = inhibition [3]: 259% [at 8.39 µM] (inactive)
activation [5]: 2.41% [at 8.39 µM] (inactive)
Potency [19]: 4.88 µM (active)
activity change, negative = cytotoxicity [7]: -9.67% [at 14 µM] (inactive)
activity, negative = inhibition [8]: 10.7% [at 8.39 µM] (inactive)
activity change, positive = activation ([9]; at 8.39 µM (top of the series)): 5.47% (inactive)
activity change, negative = cytotoxicity [17]: 3.08% [at 6.97 µM] (inactive)
cytotoxicity [10]: 2.74% [at 6.97 µM] (inactive)
activity change, negative = cytotoxic [11]: 19% [at 6.97 µM] (inactive)
